IDE exosite FP: insulin-degrading enzyme (human) exo-site inhibition | P14735 | purified IDE, FL-6b probe fluorescence polarization; active compounds read low | z-score at 20 µM | 6.3% of 17,000 active | AID 1259349;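 active = z-score of -3 or lower, meaning strong loss of probe binding signal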;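 also: His-tagged human IDE residues 42-1019 made in E. coli with 30 nM FL-6b probe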
Target sequence (P14735 42-1019 limits assumed): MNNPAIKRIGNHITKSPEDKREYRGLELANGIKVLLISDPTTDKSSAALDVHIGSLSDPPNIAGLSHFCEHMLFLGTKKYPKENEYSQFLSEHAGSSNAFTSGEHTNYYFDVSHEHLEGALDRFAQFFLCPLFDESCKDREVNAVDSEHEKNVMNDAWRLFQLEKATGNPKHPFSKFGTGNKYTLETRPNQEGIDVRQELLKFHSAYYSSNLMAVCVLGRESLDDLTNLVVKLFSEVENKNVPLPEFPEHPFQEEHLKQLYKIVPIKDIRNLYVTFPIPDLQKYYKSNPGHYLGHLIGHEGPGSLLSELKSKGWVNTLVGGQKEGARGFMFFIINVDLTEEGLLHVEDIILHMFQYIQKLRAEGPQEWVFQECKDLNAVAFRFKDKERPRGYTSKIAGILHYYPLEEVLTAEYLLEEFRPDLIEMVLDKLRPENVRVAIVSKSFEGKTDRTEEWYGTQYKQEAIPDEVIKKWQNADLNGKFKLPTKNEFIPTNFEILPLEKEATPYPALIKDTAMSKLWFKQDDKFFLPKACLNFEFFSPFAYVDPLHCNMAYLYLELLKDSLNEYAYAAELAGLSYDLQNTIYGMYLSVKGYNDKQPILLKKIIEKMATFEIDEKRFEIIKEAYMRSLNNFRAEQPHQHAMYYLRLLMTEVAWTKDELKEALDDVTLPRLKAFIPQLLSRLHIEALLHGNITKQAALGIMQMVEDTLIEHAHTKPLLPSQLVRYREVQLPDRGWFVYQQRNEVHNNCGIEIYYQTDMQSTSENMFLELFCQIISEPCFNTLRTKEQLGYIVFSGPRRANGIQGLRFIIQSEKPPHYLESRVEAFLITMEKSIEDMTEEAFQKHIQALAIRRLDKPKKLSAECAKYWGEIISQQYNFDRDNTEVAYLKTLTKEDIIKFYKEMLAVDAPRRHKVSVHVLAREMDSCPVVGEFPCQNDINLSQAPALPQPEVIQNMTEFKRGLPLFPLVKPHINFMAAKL
Starred values were filed as active, the others as inactive; ! = a repeat was not active. The entries come from a sample that favours hits as a whole.

SMILES | IDE exosite FP
CCCC#Cc1ccc([C@@H]2[C@@H](CO)N3C(=O)CN(C(=O)CN4CCOCC4)C[C@H]23)cc1 | 1.8
OC[C@H]1[C@H](c2ccc(-c3ccccc3F)cc2)[C@@H]2CN(Cc3ccncc3)CCCCN12 | 3.5
O=C(c1cccnc1)N1CC(=O)N2[C@H](CO)[C@@H](c3ccc(/C=C/c4ccccc4)cc3)[C@@H]2C1 | -4.3*
O=C(C1CCC1)N1CC(=O)N2[C@H](C1)[C@H](c1ccc(C#CCc3ccccc3)cc1)[C@@H]2CO | -3*
C[C@H](CO)N1C[C@H](C)[C@@H](CN(C)Cc2ccc(C(=O)O)cc2)OCCCC[C@H](C)Oc2ccc(N(C)C)cc2C1=O | -0.52
CO[C@H]1CC[C@@H]2CCN(C)C(=O)[C@H](C)CN(C)C(=O)c3cc(C#N)ccc3OC[C@H]1O2 | 0.31
COc1ccc(-c2ccc([C@H]3[C@H](CO)N4CCCCN(C(=O)NC(C)C)C[C@@H]34)cc2)cc1 | -7.3*
CO[C@H](CN(C)S(=O)(=O)c1ccc(C)cc1)[C@H](C)CN(C(=O)Nc1ccccc1F)[C@H](C)CO | 0.69
CCC(=O)N1CCCCN2[C@H](CO)[C@@H](c3ccc(C#Cc4cccnc4)cc3)[C@H]2C1 | -2.4
O=C(CN1CCOCC1)N1CCCCN2[C@H](C1)[C@H](c1ccc(Br)cc1)[C@@H]2CO | -1.2
O=C(c1cccc(F)c1)N1CC2(C1)[C@@H](c1ccccc1)[C@@H](CO)N2Cc1ccccn1 | -0.0056
COc1ccc(S(=O)(=O)Nc2ccc3c(c2)CC(=O)N([C@H](C)CO)C[C@@H](C)[C@H](CN(C)C(=O)Nc2c(C)noc2C)O3)cc1 | 0.89
N#C[C@H]1[C@@H](c2ccc(C#Cc3ccccc3F)cc2)[C@H](CO)N1C(=O)C1CCC1 | 0.22
CN1C(=O)c2cc(NC(=O)c3cccc(F)c3)ccc2OC[C@H]2O[C@H](CC(=O)NCC3CCCCC3)CC[C@@H]21 | -1.7
COc1ccccc1-c1ccc([C@@H]2[C@@H](CO)N3CCCCN(C(=O)c4cccnc4)C[C@@H]23)cc1 | -1.8
CCC(=O)N1CCCCN2[C@@H](CO)[C@H](c3ccc(-c4cccc(C#N)c4)cc3)[C@@H]2C1 | 0.21
O=C(C1CCOCC1)N1CC(=O)N2[C@H](CO)[C@H](c3ccc(Br)cc3)[C@@H]2C1 | -0.28
C[C@@H]1CN([C@@H](C)CO)C(=O)c2cc(/C=C/c3ccccc3)cnc2O[C@@H]1CN(C)S(=O)(=O)c1ccccc1F | -4*
N#C[C@H]1[C@@H](c2ccccc2C2=CCCCC2)[C@H](CO)N1C(=O)C1CCOCC1 | 3.5
O=C(C1CC1)N1CCCCN2[C@@H](CO)[C@@H](c3ccc(-c4cccc(F)c4)cc3)[C@@H]2C1 | -0.18
CCC(=O)N1CCCCN2[C@@H](CO)[C@H](c3ccc(C#Cc4ccccc4)cc3)[C@@H]2C1 | -9.4*
COc1cccc(C#Cc2ccc([C@H]3[C@H](CO)N4C(=O)CN(C(C)=O)C[C@@H]34)cc2)c1 | -5.4*
N#C[C@H]1[C@@H](c2ccccc2C2=CCCC2)[C@H](CO)N1C(=O)Cc1ccncc1 | 1
COc1cccc(C#Cc2ccc([C@@H]3[C@H]4CN(C(=O)c5ccncc5)CC(=O)N4[C@H]3CO)cc2)c1 | -2.4
N#C[C@H]1[C@H](c2ccc(-c3cccnc3)cc2)[C@@H](CO)N1C(=O)C1CCOCC1 | 0.8
SMILES | IDE exosite FP
CCNC[C@@H]1[C@H](c2ccc(-c3ccc(F)cc3)cc2)[C@H](CO)N1S(C)(=O)=O | 5.1
Cc1cccc(S(=O)(=O)N2CCCCN3[C@H](CO)[C@H](c4ccc(C#CC(C)C)cc4)[C@@H]3C2)c1 | 3.5
C/C=C/c1ccc(C2[C@H]3CNC[C@@H]2N3C(=O)Nc2ccc3c(c2)OCO3)cc1 (stereo partly specified) | -0.41
CCCC#Cc1ccc([C@@H]2[C@@H](CO)N3C(=O)CN(C(=O)CN4CCOCC4)C[C@@H]23)cc1 | 4.9
Cc1cccc(-c2ccc(C3[C@@H]4CN(C(=O)C5CCCCC5)C[C@H]3N4)cc2)c1 (stereo partly specified) | -5.4*!
Cc1ccc(OC(=O)N(C)C[C@@H]2OCc3ccccc3-c3ccccc3C(=O)N([C@H](C)CO)C[C@@H]2C)cc1 | -0.51
O=C(c1cccnc1)N1CC(=O)N2[C@H](C1)[C@H](c1ccc(/C=C/c3ccccc3)cc1)[C@@H]2CO | -4.5*
O=C(c1ccccc1)N1CC(=O)N2[C@H](CO)[C@@H](c3ccc(C#CCC4CCCC4)cc3)[C@H]2C1 | 0.36
Cc1ccccc1-c1ccc([C@H]2[C@@H](CO)N3CCCCN(CC4CC4)C[C@H]23)cc1 | -11*
N#Cc1ccc(-c2ccc(C3[C@@H]4CN(C(=O)C5CCOCC5)C[C@H]3N4)cc2)cc1 (stereo partly specified) | 1.9
CNC(=O)C[C@H]1CC[C@H]2[C@@H](COC[C@H](O)CN2Cc2ccccc2F)O1 | 1.4
CNC[C@H]1OCCCC[C@@H](C)Oc2ccc(NC(=O)Nc3ccc(OC)cc3)cc2C(=O)N([C@H](C)CO)C[C@@H]1C | -0.096
CC(C)(O)C#Cc1ccc([C@H]2[C@H]3CN(C(=O)c4cccnc4)CCCCN3[C@H]2CO)cc1 | 0.85
O=C(NC[C@@H]1[C@@H](c2ccccc2)[C@@H](CO)N1Cc1cccnc1)C1CCCCC1 | 0.91
COc1ccc2c3c([nH]c2c1)[C@H](CO)N(C(=O)CC1CC1)CC31CCN(Cc2ccncc2)CC1 | 0.9
CO[C@H]1CN(C)C(=O)c2cc(NC(=O)Nc3c(C)noc3C)ccc2OC[C@@H](C)NC[C@H]1C | -2
COc1ccccc1-c1ccc([C@H]2[C@@H](CO)N3CCCCN(C(=O)c4ccncc4)C[C@H]23)cc1 | -17*
O=C(Nc1ccccc1)N1CCCCN2[C@H](CO)[C@H](c3ccc(C#CC4CC4)cc3)[C@H]2C1 | 0.62
CN(C)CC#Cc1ccc([C@H]2[C@H]3CN(C(=O)c4ccccc4)CC(=O)N3[C@H]2CO)cc1 | 1.7
C/C=C/c1ccc([C@H]2[C@@H](CO)N(C(=O)c3ccccc3)C23CN(C(C)=O)C3)cc1 | -1.6
CN(C)C(=O)c1cccc(-c2ccc([C@@H]3[C@H](C#N)N(C(=O)C4CC4)[C@H]3CO)cc2)c1 | 3.5
CN1CCCCN2[C@H](C1)[C@H](c1ccc(-c3cccnc3)cc1)[C@@H]2CO | -1.2
N#C[C@@H]1[C@@H](c2ccc(C#Cc3ccccc3F)cc2)[C@H](CO)N1C(=O)C1CC1 | 3.9
O=C(C[C@H]1CC[C@H]2NC[C@H](O)COC[C@@H]2O1)Nc1nccs1 | 0.68
C/C=C/c1ccccc1[C@H]1[C@H](C#N)N(c2nc(CC)cs2)[C@H]1CO | 1
SMILES | IDE exosite FP
Cc1ccccc1-c1ccc(C2[C@@H]3CN(Cc4cocn4)C[C@H]2N3)cc1 (stereo partly specified) | -3*!
COCC(=O)N1CC(=O)N2[C@@H](CO)[C@@H](c3ccc(C#Cc4cccnc4)cc3)[C@@H]2C1 | -0.85
COc1ccc(C#Cc2ccc([C@@H]3[C@@H](CO)N4CCCCN(C(=O)Nc5ccccc5F)C[C@H]34)cc2)cc1 | 1.8
COc1ccc2c3c(n(C)c2c1)[C@H](CO)N(C(=O)C1CCOCC1)CC31CCN(C(=O)c2ccncc2)CC1 | -0.19
Cc1ccc(-c2ccc([C@@H]3[C@@H](CO)N4CCCCN(C(=O)c5ccc(F)cc5)C[C@H]34)cc2)cc1 | 0.55
C/C=C/c1ccc([C@H]2[C@@H](CO)N(C(C)=O)[C@@H]2CNC(=O)NCCC)cc1 | 1
CNC(=O)C[C@@H]1CC[C@H]2[C@@H](COc3ccc(NC(=O)c4ccccc4F)cc3C(=O)N2C)O1 | -0.68
